The results in this text go back to article PMC5540273 (PLoS ONE, 2017).

What all share (conditions): concentration: 1 μM, replicates: in singlicate; n = 1
For assay [1], the system named is RIPK4.
Assay [2] has as its system RIPK5.
In assay [3] the test system is ROCK1.
The subject of assay [4] is ROCK2.
Assay [5] relates to ROS1.
The subject of assay [6] is RPS6KA4(Kin.Dom.1-N-terminal).
In assay [7] the test system is RPS6KA4(Kin.Dom.2-C-terminal).
In assay [8] the test system is RPS6KA5(Kin.Dom.1-N-terminal).
Assay [9] has as its system RPS6KA5(Kin.Dom.2-C-terminal).
Assay [10] relates to T1, RSK1(Kin.Dom.1-N-terminal).
T1 construct: gene RPS6KA1
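Further: KINOMEscan kinase panel screen.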

`O=c1cc(N2CCOCC2)nc2n(Cc3cccc(Cl)c3Cl)c3ccccc3n12` [GSK2299009]: the “%Inh” value in assay [1] was 16%; in [2], 0%; in [3], 10%; in assay [4], 0%; in [5] it was 38%; in assay [6], 24%. The “%Inh” value was determined as 0% in assay [7], 16% in [8], 2% in assay [9] and 31% in [10].

Take `COc1cc2ncnc(Nc3cccc(Br)c3)c2cc1OC.Cl` [GI230329]: the “%Inh” value in [1] came to 5%; in assay [2] it was 8%; in assay [3], 37%; in assay [4], 33%; in assay [5], 28%; in [6], 8%. The “%Inh” value in assay [7] amounted to 0%; in assay [8] it was 0%; in [9] it was 2%; in [10] it was 0%.

Consider `O=C(Nc1n[nH]c2nc(-c3cccs3)c(Br)cc12)C1CCCC1` [SB-743341], for which the “%Inh” value was determined as 0% in assay [1]; 34% in assay [2]; 0% in assay [3]; 0% in assay [4]; 21% in [5]; 4% in assay [6]. For the same compound, the “%Inh” value was 25% in assay [7], 4% in assay [8], 7% in [9] and 0% in assay [10].

For the compound `COc1cccc(CNC(=O)NC2CCN(c3ccnc(Nc4ccc(F)cc4)n3)C2)c1` (stereo not drawn) [GSK1379723], the “%Inh” value amounted to 20% in [1]; 10% in assay [2]; 0% in assay [3]; 0% in assay [4]; 0% in assay [5]; 0% in assay [6]. Besides, the “%Inh” value in assay [7] was found to be 0%; in assay [8], 7%; in [9], 36%; in [10], 2%.

For the compound `COc1ccc(Nc2nccc(N3CCC(NC(=O)C(C)c4ccc(Cl)cc4)C3)n2)cc1` (stereo not drawn) [GSK1379735], the “%Inh” value in [1] was 4%; in assay [2], 12%; in assay [3], 11%; in assay [4], 4%; in [5], 17%; in assay [6] it was 5%. Moreover, the “%Inh” value is on record as 0% in assay [7], 21% in assay [8], 0% in assay [9] and 31% in assay [10].

Turning to `CC(C)c1cc(-c2ccc3c(N)n[nH]c3c2)nc(N)n1` [GSK2250882], the “%Inh” value in assay [1] came to 4%; in assay [2] it was 0%; in assay [3], 28%; in [4], 20%; in [5] it was 23%; in assay [6], 13%. The “%Inh” value in [7] is 3%; in assay [8], 0%; in assay [9], 25%; in assay [10] it was 14%.

With `FC(F)(F)c1ccccc1-c1cc(-c2c[nH]nc2-c2ccccn2)ccn1` [GW679396], the “%Inh” value in assay [1] was determined as 0%; in assay [2], 0%; in [3], 9%; in [4], 14%; in [5] it was 6%; in assay [6], 18%. The “%Inh” value is given as 0% in [7], 24% in [8], 0% in assay [9] and 6% in assay [10].

`Cc1ccc(NC(=O)Nc2ccccc2F)cc1-c1ccc(C(=O)Nc2ccncc2)cc1` [GSK1398477]: the “%Inh” value in assay [1] came out at 30%; in assay [2], 6%; in [3] it was 26%; in assay [4], 0%; in assay [5], 3%; in assay [6], 20%. Also, the “%Inh” value came out at 0% in assay [7], 34% in [8], 0% in assay [9] and 23% in [10].

`COc1ccc(-c2coc3ccc(-c4nnc(C)o4)cc23)cc1`: the “%Inh” value amounted to 0% in assay [1]; 0% in assay [2]; 0% in [3]; 0% in [4]; 0% in assay [5]; 13% in [6]. The “%Inh” value stood at 0% in assay [7], 4% in assay [8], 4% in [9] and 0% in assay [10].

Take `COC(=O)c1cccc(NC(=O)NC2CCN(c3ccnc(Nc4ccc(OC)cc4)n3)C2)c1` (stereo not drawn) [GSK1379746]: the “%Inh” value worked out at 13% in assay [1]; 0% in assay [2]; 2% in [3]; 44% in assay [4]; 0% in assay [5]; 14% in [6]. Moreover, the “%Inh” value in assay [7] is 0%; in assay [8], 17%; in [9] it was 0%; in [10] it was 3%.

Regarding `O=C(Nc1n[nH]c2cc(-c3ccsc3)ccc12)C1CC1` [SB-732932], the “%Inh” value in assay [1] amounted to 35%; in assay [2], 8%; in [3] it was 7%; in assay [4], 0%; in assay [5], 0%; in assay [6], 12%. Also, the “%Inh” value in assay [7] is recorded as 17%; in [8], 0%; in assay [9], 13%; in assay [10], 26%.

With `Nc1nccc(-c2c(-c3ccc(F)cc3)ncn2C2CCN(Cc3ccccc3)CC2)n1` [SB-219980], the “%Inh” value is 7% in [1]; 34% in assay [2]; 34% in assay [3]; 0% in assay [4]; 10% in assay [5]; 0% in [6]. For the same compound, the “%Inh” value in assay [7], in [8], in [9] and in [10] was 0% throughout.

`Cl.Cl.Cl.N#Cc1ccc(CCNc2nccc(-c3cccc(CN4CCNCC4)c3)n2)cc1` [GSK2137462]: the “%Inh” value in assay [1] worked out at 0%; in assay [2], 19%; in assay [3] it was 33%; in assay [4], 41%; in assay [5], 6%; in assay [6] it was 0%. In addition, the “%Inh” value is reported as 0% in [7], 19% in assay [8], 5% in assay [9] and 10% in assay [10].

With `CC(=O)c1c(C)c2cnc(Nc3ccc(N4CCNCC4)cn3)nc2n(C2CCCC2)c1=O`, the “%Inh” value in assay [1] came to 0%; in assay [2] it was 0%; in [3], 0%; in assay [4], 0%; in [5] it was 0%; in assay [6], 15%. In addition, the “%Inh” value in assay [7] stood at 0%; in [8] it was 0%; in assay [9] it was 0%; in [10], 14%.

As for `CNc1nc(-c2ccc3c(N)n[nH]c3c2)cc(N2C[C@@H](C(=O)NC3CCCCC3)OC[C@H]2C)n1` [GSK2375584], the “%Inh” value in assay [1] turned out to be 11%; in [2] it was 1%; in assay [3], 23%; in assay [4] it was 26%; in assay [5], 19%; in assay [6], 16%. Besides, the “%Inh” value in [7] amounted to 0%; in [8], 25%; in assay [9], 24%; in assay [10] it was 11%.
